Bioassay records deposited in PubChem BioAssay by National Center for Advancing Translational Sciences (NCATS).
Shown are actives, neighbours in structure and some others; about 7.3% of the full set was active somewhere.
Rab9 promoter act – Rab9 promoter activation; Huh7 Rab9 promoter-luciferase reporter, luminescence, 24 h; Potency, µM (series often up to 9.22 µM), inactives show at the top dose activation, negative = inhibition, actives largely listed as activators; actives 2.8% (n = 320,000); further: % of control where 0% means no effect; nearly all actives have a fitted effect of over 60% in size
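Luciferase signal after 10 min detection reagent at ambient indicates Rab9 promoter upregulation; stably transfected Huh7 cells were treated 24 h with compound in DMSO at 37 °C, 5% CO2.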
NPC1 prom act – activators of NPC1 promoter | Huh7 NPC1 promoter luciferase reporter, 24 h | Potency, µM (highest dose often 9.22 µM), inactives show at the top dose activation, most hits filed as activators | actives 2.4% (n = 320,000) | AID 485313; further: % of control where 0% means no effect; nearly all actives have a fitted effect of over 60% in size
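Stable NPC1-promoter luciferase Huh7 line; cpd (DMSO) 24 h, 37 °C, 5% CO2; Amplite luciferase reagent 10 min RT; luminescence readout. qHTS format.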
FLuc modulator – counter-screen for miR-21 project: firefly luciferase inhibitors or activators. Potency, µM (titrated, usually from 57.5 µM), without a hit: at the highest dose activity change, negative = inhibition, actives largely listed as inhibitors. purified FLuc, Km substrates, luminescence inhibition. P08659. actives 6.9% (n = 360,000). AID 588342;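 further: plate controls were vehicle for no effect and reference inhibitor for full effect; nearly all actives have a fitted effect of over 55% in size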
Target sequence (P08659 whole entry, looked up): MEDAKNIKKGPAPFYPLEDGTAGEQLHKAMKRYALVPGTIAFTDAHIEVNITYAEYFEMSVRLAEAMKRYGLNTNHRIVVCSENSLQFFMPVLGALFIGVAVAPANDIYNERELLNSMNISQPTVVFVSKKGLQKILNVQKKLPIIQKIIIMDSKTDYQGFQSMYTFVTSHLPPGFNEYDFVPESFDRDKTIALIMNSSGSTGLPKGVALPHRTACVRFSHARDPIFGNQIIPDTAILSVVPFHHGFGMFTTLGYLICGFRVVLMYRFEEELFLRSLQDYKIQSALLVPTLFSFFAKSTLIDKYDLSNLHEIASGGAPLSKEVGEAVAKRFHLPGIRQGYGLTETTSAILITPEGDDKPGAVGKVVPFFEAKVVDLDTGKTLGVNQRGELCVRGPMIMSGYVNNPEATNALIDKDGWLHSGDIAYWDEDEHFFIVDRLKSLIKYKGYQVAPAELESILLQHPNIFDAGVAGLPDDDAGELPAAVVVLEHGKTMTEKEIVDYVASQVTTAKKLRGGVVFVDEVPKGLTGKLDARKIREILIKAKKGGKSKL
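Biochemical qHTS of compounds, final roughly 60 µM downward over six points, against 10 nM purified firefly luciferase using Km concentrations of substrates (10 uM D-luciferin, 10 uM ATP) in Tris acetate pH 7.5 buffer; luminescence output.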
ELG1 genotox – inducers of genotoxicity in HEK293T ELG1-luciferase cells | HEK293T ELG1-luciferase reporter, luminescence, 16 h | Potency, µM (highest dose often 46 µM), without a hit: top-dose activity change, positive = activation, actives largely listed as activators | actives 1.3% (n = 330,000); further: % of control where 0% means no effect; nearly all actives have a fitted effect of over 60% in size
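Step 1: seed 2,000 HEK293T ELG1-luciferase cells per well. Step 2: add compound or DMSO, incubate 16 hr at 37 °C. Step 3: ONE-Glo, 30 min at room temperature, read luminescence.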
SMN2 splice up – increases expression of the SMN2 splice variant. HEK293 SMN2-luciferase splicing reporter, luminescence, 30-36 h. Potency, µM (top dose mostly 46.1 µM), for inactives: at the top dose activity change, positive = activation, most hits filed as activators. actives 2.8% (n = 210,000). AID 1458; further: % of control where 0% means no effect; nearly all actives have a fitted effect of over 55% in size
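HEK293 cells carry an SMN2 […]–luciferase reporter in which exon 7 inclusion puts luciferase in frame. Cells were plated 10-12 h before compound addition, then incubated 30-36 h at 37C. ONE-Glo luminescence was read; sodium butyrate at 4.5 mM final served as control.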
Luc counter – blocks Kinase-Glo luciferase, a counter-screen artifact; Q27757; Kinase-Glo luciferase, ATP luminescence, 8 min; Potency, µM (titrated, usually from 38.3 µM), for the others: at the highest dose activity change, negative = inhibition, most hits filed as inhibitors; actives 0.28% (n = 200,000); AID 1379; further: on the % scale 0 is the no-effect control and ±100 the full control effect; nearly all actives have a fitted effect of over 60% in size
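Light output from Kinase-Glo luciferase with luciferin and 10 uM ATP in 50 mM imidazole pH 7.2, KCl, MgCl2, Tween 20, BSA; compound pin-delivered, 8-min ambient incubation, then luminescence read.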
* marks the source's active call; other numbers are inactive results; ? = inconclusive; / = no result given; [ ] = dose if it differs, or a comment. The call rests on the fitted dose curve; in most records, active means well fitted curve in the direction sought with a large enough effect; inconclusive means small, poorly fitted or top-dose-only effect, or another doubt; inactive means no such curve, though single readings can be large; an effect the other way counts as inactive or inconclusive. Potency means the concentration at half of the fitted maximal effect.

SMILES	Rab9 promoter act	NPC1 prom act	FLuc modulator	ELG1 genotox	SMN2 splice up	Luc counter
Cc1ccc2nc(-c3ccc(O)c(O)c3)cn2c1	8%	?	3.4µM*	?	/	/
C=CC(C)=C[C@@]1(C)SC(=O)C(C)=C1O	-16%[46.1 µM]	-6%[46.1 µM]	/	/	/	/
Cc1ccc(NC(=O)C(=O)c2c[nH]c3ccccc23)cc1	0.79µM*	0.63µM*	1.5µM*	?	/	/
Cc1ccc(-c2nnc(SCC(=O)NC(C)(C)C)nc2-c2ccc(C)cc2)cc1	/	/	4%	/	/	/
CCCCC[C@]12Cc3cc(OC)c(OC)cc3C(O1)c1c(cc(C)n(-c3ccccc3)c1=O)O2	-3%[1.84 µM]	-2%[1.84 µM]	0%[11.5 µM]	/	/	/
COc1cc(/C=N/Nc2nc(N3CCCC3)nc(N3CCCC3)n2)ccc1O	-2%	-1%	-18%	-9%	8%	-3%
COc1ccc(/C=N/Nc2cc(N3CCOCC3)ncn2)c(OC)c1	3%	2%	-9%	3%	/	/
Nc1c(C(=O)c2ccc(Br)s2)oc2ccccc12	?	?	7.6µM*	?	?	0%
Cc1ccc(NC(=O)Nc2ccc3c(c2)OCO3)c(OC(F)F)c1	3.5µM*	2µM*	4.8µM*	?	/	/
Cc1cc(C)cc(NC(=O)Cn2c(=O)n(Cc3ccco3)c(=O)c3oc4ccccc4c32)c1	/	/	-1%	/	/	/
COc1cccc2cc(C(=O)Nc3ccc(CC(=O)O)cc3)c(=O)oc12	/	/	1.5µM*	/	-17%	/
Cc1ccc(NC(=O)CSc2nnc(-c3cc4occc4n3C)n2-c2ccccc2C)c(C)c1	/	/	-12%	/	/	/
O=C(CSc1nnc(-c2ccncc2)o1)Nc1cc(F)ccc1F	2.8µM*	2.8µM*	-22%	?	/	/
Cc1cc2cc3c(cc2nc1SCc1ccc(C(=O)O)cc1)OCCO3	-3%	2%	19µM*	0%	5%	5%
COc1cc(OC)cc(C(=O)N[C@H](C(=O)OCc2cc(=O)oc3cc(C)ccc23)C(C)C)c1	-1%	-4%	8.5µM*	-2%	-4%	-1%
CCCc1cc(C(=O)NCc2ccccc2)no1	19%	15%	?	23µM*	?	-1%
Cc1ccccc1OCCN1C(=O)c2ccccc2C1=O	?	?	19µM*	?	10%	0%
O=C(NC1CC(=O)N(c2ccc(Cl)cc2)C1)C(=O)c1c[nH]c2ccccc12 (configuration not stated)	/	/	3%	/	/	/
O=C(Oc1ccc2c(c1)OCC2=O)c1ccccc1	0%	-1%	27µM*	1%	11%	-2%
O=C(O)c1ccc(N/N=C/c2ccnc3ccccc23)cc1	?	0.56µM*	1.3µM*	?	/	/
CCCc1cc(C(=O)Nc2nccs2)cs1	1.3µM*	1.8µM*	1.9µM*	1.3µM*	4µM*	-15%
Cc1cccc(NC(=O)c2ccccn2)c1C	3.5µM*	?	?	16%	0%	10%
O=C(NC1=NCCS1)c1ccc(Cl)c(Cl)c1	0.63µM*	0.63µM*	4.8µM*	?	/	/
CCOc1ccc(NC(=O)c2ccccc2O)cc1	1.6µM*	1.4µM*	0.54µM*	?	3.2µM*	-15%
CCOC(=O)c1cc(-c2nnc(-c3ccc(Cl)cc3)o2)c(C)nc1C	-3%	0%	1%	2%	-18%	2%
SMILES	Rab9 promoter act	NPC1 prom act	FLuc modulator	ELG1 genotox	SMN2 splice up	Luc counter
CN1CCN(c2ccc(NC(=O)c3ccc([N+](=O)[O-])o3)cc2Cl)CC1	?	?	9.5µM*	?	/	/
COc1ccc(C(=O)Nc2cc3c4c(c2)CC(=O)N4CCC3)cc1	22%	8%	21µM*	?	/	/
O=C(NCc1ccc2c(c1)OCO2)c1cnc2n(c1=O)CCS2	-6%	3%	-1%	-1%	7%	0%
COc1ccc(N(C)S(=O)(=O)c2cccc(C(=O)Nc3ccc4c(c3)OCCO4)c2)cc1	-8%	0%	-9%	-13%	9%	0%
Cc1nc2nc[nH]n2c(=O)c1CCOC(=O)c1c(F)cccc1F	3%	-2%	?	2%	7%	-1%
CCC1(CC)Nc2ccccc2C(=O)N1c1ccc(OC)cc1	2.5µM*	2µM*	11µM*	?	/	/
O=C(CSc1ccc(-c2ccccc2)nn1)N1CCOCC1	18%	17%	-17%	?	6.3µM*	-23%
NC(=O)c1ccccc1N/C=C/C(=O)c1ccccc1	0.56µM*	0.56µM*	0.85µM*	0.92µM*	7.1µM*	11µM*
Cc1ccc(C)c(N2CCN(CCCNC(=O)Cn3c(-c4cccs4)cc4ccccc43)CC2)c1	/	/	4%	/	/	/
CC(NC(=O)CCc1nnc(Cc2cccc(C(F)(F)F)c2)o1)C1CC1 (configuration not stated)	?	14%	27µM*	?	/	-5%
Cc1cc(/C=C2\SC(N)=NC2=O)c(C)n1-c1ccccc1	2.8µM*	1.4µM*	0.38µM*	7.3µM*	13µM*	-9%
CCc1cccc(C)c1NC(=O)CN1CCCN(Cc2ccccc2Cl)S1(=O)=O	/	/	-10%	/	/	/
Cc1ccccc1NC(=O)c1c(NC(=O)C(F)(F)F)sc2c1CCCCC2	/	/	11µM*	/	-41%	/
CCC(=O)c1ccc(OCCSc2ncccn2)cc1	2µM*	4µM*	19µM*	3.7µM*	7.9µM*	-3%
O=C(Cc1ccccc1)Nc1ccc(-c2nnc(-c3ccco3)o2)cc1	8%	0%	3%	2%	1%	1%
